# PubChem BioAssay (NCATS)
# Inconclusive results are not listed. Where a call stands in place of a potency, no number is given. A number with no mark means an inactive call. Activity calls are given as the source filed them. Calls follow the shape of the dose curve; as a rule, active = well fitted curve in the direction sought with a large enough effect; inconclusive = small, poorly fitted or top-dose-only effect, or another doubt; inactive = no such curve, though single readings can be large; an effect the other way counts as inactive or inconclusive.
# How the values were obtained:
# [1] = test system: NIH3T3; experiment: Cytotoxic Profiling of Annotated Libraries Using Quantitative High-Throughput Screening (AID 1296008); conditions: Five cell lines viability, CellTiter-Glo ATP luminescence, 48-72 h; max response: stronger effect = lower value; also: nearly all actives have a fitted effect of over 60% in size
# Outline: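 Cytotoxicity was measured as CellTiter-Glo ATP luminescence, read after 10 min at room temperature. Compound treatment of the cells lasted 48 or 72 hr at 37 degrees Celsius in a qHTS format.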
# [2] = test system: MCC-13; experiment: qHTS assay to identify novel small-molecules to repurpose for Merkel cell carcinoma treatment (AID 1296009); conditions: MCC and control cell lines, CellTiter-Glo viability, 72 h; series mostly up to 46 µM; also: nearly all actives have a fitted effect of over 60% in size
# Outline: (§1)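 72 hr, 37 degree celsius; NPC 8-pt / MIPE 11-pt dose response; compound pinned in DMSO; CellTiter-Glo, 10 min RT, luminescence; normalized to no-cell and DMSO controls.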
# [3] = test system: MCC-26; experiment: as above; conditions: MCC and control cell lines, CellTiter-Glo viability, 72 h; series mostly up to 46 µM
# Outline: as §1
# [4] = test system: MKL-1; experiment: as above; conditions: MCC and control cell lines, CellTiter-Glo viability, 72 h; series mostly up to 46 µM
# Outline: as §1
# [5] = test system: MKL-2; experiment: as above; conditions: MCC and control cell lines, CellTiter-Glo viability, 72 h; series mostly up to 46 µM
# Outline: as §1
# [6] = test system: UISO; experiment: as above; conditions: MCC and control cell lines, CellTiter-Glo viability, 72 h; series mostly up to 46 µM
# Outline: as §1
# [7] = test system: WaGa; experiment: as above; conditions: MCC and control cell lines, CellTiter-Glo viability, 72 h; series mostly up to 46 µM
# Outline: as §1
# [8] = test system: C33A; experiment: Primary qHTS to identify gynecologic anti-cancer compounds using libraries of approved drugs and bioactive compounds (AID 1345084); conditions: Gynecologic cancer cell panel viability, ATPlite luminescence, 48 h; series mostly up to 57.5 µM; also: nearly all actives have a fitted effect of over 55% in size
# Outline: (§2)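 48 h compound exposure at 37 C, 5% CO2; five-point qHTS. ATPlite luminescence readout of cell ATP.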
# [9] = test system: CASKI; experiment: as above; conditions: Gynecologic cancer cell panel viability, ATPlite luminescence, 48 h; series mostly up to 57.5 µM
# Outline: as §2
# [10] = test system: Es-2; experiment: as above; conditions: Gynecologic cancer cell panel viability, ATPlite luminescence, 48 h; series mostly up to 57.5 µM
# Outline: as §2
# [11] = test system: HeLa; experiment: as above; conditions: Gynecologic cancer cell panel viability, ATPlite luminescence, 48 h; series mostly up to 57.5 µM
# Outline: as §2
# [12] = test system: Hek293T; experiment: as above; conditions: Gynecologic cancer cell panel viability, ATPlite luminescence, 48 h, control line for the selectivity index; series mostly up to 57.5 µM
# Outline: as §2
# [13] = test system: JEG-3; experiment: as above; conditions: Gynecologic cancer cell panel viability, ATPlite luminescence, 48 h; series mostly up to 57.5 µM
# Outline: as §2
# [14] = test system: OV90; experiment: as above; conditions: Gynecologic cancer cell panel viability, ATPlite luminescence, 48 h; series mostly up to 57.5 µM
# Outline: as §2
# [15] = test system: PA-1; experiment: as above; conditions: Gynecologic cancer cell panel viability, ATPlite luminescence, 48 h; series mostly up to 57.5 µM
# Outline: as §2
# [16] = test system: SKOV3; experiment: as above; conditions: Gynecologic cancer cell panel viability, ATPlite luminescence, 48 h; series mostly up to 57.5 µM
# Outline: as §2
# [17] = test system: CAOV3; experiment: as above; conditions: Gynecologic cancer cell panel viability, ATPlite luminescence, 48 h; series mostly up to 57.5 µM
# Outline: as §2
# [18] = test system: HEK293T; experiment: qHTS assay to identify novel small-molecules to repurpose for Merkel cell carcinoma treatment (AID 1296009); conditions: MCC and control cell lines, CellTiter-Glo viability, 72 h; at 44.8 µM (top of the series) unless noted; also: nearly all actives have a fitted effect of over 60% in size
# Outline: as §1
# [19] = test system: NIH3T3; experiment: as above; conditions: MCC and control cell lines, CellTiter-Glo viability, 72 h; at 44.8 µM (top of the series) unless noted
# Outline: as §1
# Potency is read from the fitted curve at half-maximal effect.
structure (smiles),measurement,setting,value
O=C(O)Cc1ccc(-c2ccccc2)cc1,max response,[1],-5.58%
same,Potency,[2],inactive
same,Potency,[3],inactive
same,Potency,[4],inactive
same,Potency,[5],inactive
same,Potency,[6],inactive
same,Potency,[7],inactive
same,Potency,[8],inactive
same,Potency,[9],inactive
same,Potency,[10],inactive
same,Potency,[11],inactive
same,Potency,[12],inactive
same,Potency,[13],inactive
same,Potency,[14],inactive
same,Potency,[15],inactive
same,Potency,[16],inactive
CCCCCCOc1ccccc1C(N)=O,max response,[1],-8.29%
same,Potency,[2],inactive
same,Potency,[4],inactive
same,Potency,[5],inactive
same,Potency,[8],inactive
same,Potency,[17],inactive
same,Potency,[9],inactive
same,Potency,[10],inactive
same,Potency,[11],inactive
same,Potency,[12],inactive
same,Potency,[13],inactive
same,Potency,[14],inactive
same,Potency,[15],inactive
same,Potency,[16],inactive
N=C1N=C(N)c2cc3ccccc3cc21,Potency,[1],10.9 µM (active)
same,Potency,[2],43.3 µM (active)
same,Potency,[4],38.6 µM (active)
same,Potency,[5],24.3 µM (active)
same,Potency,[6],24.3 µM (active)
same,Potency,[9],31.6 µM (active)
same,Potency,[12],39.8 µM (active)
same,Potency,[15],35.5 µM (active)
Cc1ccc(C(=O)c2ccc(CC(=O)O)n2C)cc1,max response,[1],0.61%
same,Potency,[2],inactive
same,Potency,[4],inactive
same,Potency,[5],inactive
same,Potency,[6],inactive
same,Potency,[7],inactive
same,Potency,[8],inactive
same,Potency,[17],inactive
same,Potency,[9],inactive
same,Potency,[10],inactive
same,Potency,[11],inactive
same,Potency,[12],inactive
same,Potency,[13],inactive
same,Potency,[14],inactive
same,Potency,[15],inactive
same,Potency,[16],inactive
CC1(C)[C@@H](O)CC[C@]2(C)[C@H]3C(=O)C=C4[C@@H]5C[C@@](C)(C(=O)O)CC[C@]5(C)CC[C@@]4(C)[C@]3(C)CC[C@@H]12,max response,[1],-0.299%
same,outcome,[18],inactive
same,Potency,[8],inactive
same,Potency,[9],inactive
same,Potency,[10],inactive
same,Potency,[11],inactive
same,Potency,[12],inactive
same,Potency,[13],inactive
same,Potency,[14],inactive
same,Potency,[15],inactive
same,Potency,[16],3.16 µM (active)
C[C@H](O)[C@H](O)[C@H]1CNc2nc(N)[nH]c(=O)c2N1,outcome,[1],inactive
same,outcome,[18],inactive
same,outcome,[19],inactive
same,Potency,[8],inactive
same,Potency,[17],inactive
same,Potency,[9],inactive
same,Potency,[10],inactive
same,Potency,[11],inactive
same,Potency,[12],inactive
same,Potency,[13],inactive
same,Potency,[14],inactive
same,Potency,[15],inactive
same,Potency,[16],inactive
c1ccc2sc(SSc3nc4ccccc4s3)nc2c1,max response,[1],3.25%
same,Potency,[2],inactive
same,Potency,[4],inactive
same,Potency,[5],inactive
same,Potency,[6],inactive
same,Potency,[7],inactive
same,Potency,[8],inactive
same,Potency,[17],inactive
same,Potency,[9],inactive
same,Potency,[10],inactive
same,Potency,[11],inactive
same,Potency,[12],inactive
same,Potency,[13],inactive
same,Potency,[14],inactive
same,Potency,[15],inactive
same,Potency,[16],inactive
CN(C)c1ccc(N=NS(=O)(=O)O)cc1,max response,[1],2.87%
same,Potency,[2],inactive
same,Potency,[3],inactive
same,Potency,[4],5.12 µM (active)
same,Potency,[5],6.44 µM (active)
same,Potency,[7],40.7 µM (active)
same,Potency,[8],inactive
same,Potency,[9],inactive
same,Potency,[10],inactive
same,Potency,[11],inactive
same,Potency,[12],inactive
CNC(=O)c1c(I)c(NC(=O)CCCCC(=O)Nc2c(I)c(C(=O)O)c(I)c(C(=O)NC)c2I)c(I)c(C(=O)O)c1I,max response,[1],-3.88%
same,Potency,[2],inactive
same,Potency,[3],inactive
same,Potency,[4],inactive
same,Potency,[5],inactive
same,Potency,[6],inactive
same,Potency,[7],inactive
same,Potency,[8],inactive
same,Potency,[17],inactive
same,Potency,[9],inactive
same,Potency,[10],inactive
same,Potency,[11],inactive
same,Potency,[12],inactive
same,Potency,[13],inactive
same,Potency,[14],inactive
same,Potency,[15],inactive
same,Potency,[16],inactive
Cc1onc(-c2c(F)cccc2Cl)c1C(=O)N[C@@H]1C(=O)N2[C@@H]1SC(C)(C)[C@@H]2C(=O)O,max response,[1],-7.78%
same,outcome,[18],inactive
same,Potency,[17],inactive
same,Potency,[9],inactive
same,Potency,[10],inactive
same,Potency,[11],inactive
same,Potency,[12],inactive
same,Potency,[13],inactive
same,Potency,[14],inactive
same,Potency,[15],inactive
same,Potency,[16],inactive
CCCCC1C(=O)N(c2ccccc2)N(c2ccc(O)cc2)C1=O (configuration not stated),Potency,[1],15 µM (active)
same,Potency,[2],9.44 µM (active)
same,Potency,[4],1.5 µM (active)
same,Potency,[5],0.596 µM (active)
same,Potency,[6],6.68 µM (active)
same,Potency,[7],2.99 µM (active)
same,Potency,[9],inactive
same,Potency,[11],inactive
same,Potency,[13],inactive
O=C(OCc1ccccc1)c1ccccc1,max response,[1],0.848%
same,Potency,[2],inactive
same,Potency,[3],inactive
same,Potency,[4],inactive
same,Potency,[5],inactive
same,Potency,[6],inactive
same,Potency,[7],inactive
same,Potency,[8],inactive
same,Potency,[9],inactive
same,Potency,[10],inactive
same,Potency,[11],inactive
same,Potency,[12],inactive
same,Potency,[13],inactive
same,Potency,[14],inactive
same,Potency,[15],inactive
same,Potency,[16],inactive
O=C(CCN1CCN(CCO)CC1)N1c2ccccc2Sc2ccc(C(F)(F)F)cc21,max response,[1],1.15%
same,Potency,[2],inactive
same,Potency,[4],inactive
same,Potency,[5],inactive
same,Potency,[6],inactive
same,Potency,[7],inactive
same,Potency,[8],inactive
same,Potency,[9],inactive
same,Potency,[10],inactive
same,Potency,[11],inactive
same,Potency,[12],inactive
same,Potency,[13],inactive
same,Potency,[14],inactive
same,Potency,[15],inactive
same,Potency,[16],inactive
CCC1C(=O)OCC1Cc1cncn1C (configuration not stated),max response,[1],-5.1%
same,Potency,[2],inactive
same,Potency,[4],inactive
same,Potency,[5],inactive
same,Potency,[6],inactive
same,Potency,[7],inactive
same,Potency,[8],inactive
same,Potency,[17],inactive
same,Potency,[9],inactive
same,Potency,[10],inactive
same,Potency,[11],inactive
same,Potency,[12],inactive
same,Potency,[13],inactive
same,Potency,[14],inactive
same,Potency,[15],inactive
same,Potency,[16],inactive
Cc1nc2ccccc2n1Cc1ccc(Cl)cc1,max response,[1],-22.4%
same,Potency,[2],inactive
same,Potency,[3],inactive
same,Potency,[17],inactive
same,Potency,[11],inactive
same,Potency,[13],inactive
same,Potency,[14],8.91 µM (active)
same,Potency,[16],3.98 µM (active)
CN(C)c1ccc(C(=C2C=CC(=[N+](C)C)C=C2)c2ccccc2)cc1,Potency,[1],0.237 µM (active)
same,Potency,[2],0.0376 µM (active)
same,Potency,[4],0.0376 µM (active)
same,Potency,[5],0.0133 µM (active)
same,Potency,[6],0.0668 µM (active)
same,Potency,[8],2 µM (active)
same,Potency,[10],1.78 µM (active)
same,Potency,[11],2.51 µM (active)
same,Potency,[12],2.51 µM (active)
same,Potency,[14],11.2 µM (active)
same,Potency,[15],1.26 µM (active)
same,Potency,[16],1.12 µM (active)
CC1(C)S[C@@H]2[C@H](NC(=O)[C@H](N)c3ccc(O)cc3)C(=O)N2[C@H]1C(=O)O,outcome,[1],inactive
same,outcome,[18],inactive
same,outcome,[19],inactive
same,Potency,[17],inactive
same,Potency,[9],inactive
same,Potency,[10],inactive
same,Potency,[11],inactive
same,Potency,[12],inactive
same,Potency,[13],inactive
same,Potency,[14],inactive
same,Potency,[15],inactive
same,Potency,[16],inactive
CN(C)[C@@H]1C(=O)C(C(=O)NCN2CCCC2)=C(O)[C@@]2(O)C(=O)C3=C(O)c4c(O)cccc4[C@@](C)(O)C3C[C@@H]12 (some centres not stated),max response,[1],1.26%
same,Potency,[2],inactive
same,Potency,[4],inactive
same,Potency,[5],inactive
same,Potency,[6],inactive
same,Potency,[7],inactive
same,Potency,[8],inactive
same,Potency,[17],inactive
same,Potency,[9],inactive
same,Potency,[10],inactive
same,Potency,[11],inactive
same,Potency,[12],inactive
same,Potency,[13],inactive
same,Potency,[14],inactive
same,Potency,[15],inactive
same,Potency,[16],inactive
